# Experimental data taken from publication PMC9574860, “Chemical Toolkit for PARK7: Potent, Selective, and High-Throughput” (Journal of Medicinal Chemistry, 2022).
# The whole screen tested about 7,900 compounds, of which about 400 (5.1%) showed an effect of 50% or more. The sample as a whole holds a higher share of strong results than the screen did.
# Target: Parkinson's disease protein 7 (PARK7/DJ1) (human, UniProt Q99497)
# Assay: primary screen, percent inhibition; read as competition with a fluorescent probe by fluorescence polarization; higher = more effect of the substance
# Conditions: 100 µM
# Procedure, shortened: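 Fluorescence-polarization probe displacement (JYQ-107, 20 nM final, 2 h) after 2 h preincubation of PARK7 (0.2 μM final) with each fragment at 100 μM final. Read-out ex/em 480/520 nm; remaining activity derived from FP signal loss relative to reference controls.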
# Sequence of Parkinson's disease protein 7 (PARK7/DJ1) (Q99497 whole entry, looked up): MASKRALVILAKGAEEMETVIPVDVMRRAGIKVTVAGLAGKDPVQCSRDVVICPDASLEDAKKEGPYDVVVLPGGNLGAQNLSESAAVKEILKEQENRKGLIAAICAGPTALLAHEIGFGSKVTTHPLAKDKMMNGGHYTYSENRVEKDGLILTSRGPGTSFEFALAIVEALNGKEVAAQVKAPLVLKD
row,Compound,Inhibition % [%]
1,Cn1nncc1C(=O)CCl,82.2
2,CN(CCc1ccccc1)c1nccnc1C#N,3.72
3,CC1(C)OB(c2ccc3c(c2)NC(=O)C3)OC1(C)C,27.3
4,Cc1ccoc1C=C(C#N)C(=O)NCCc1ccccc1,0.974
5,COCC1(C(=O)Nc2cccc(S(=O)(=O)F)c2)CCCC1,94.3
6,COc1c(C)cc(S(=O)(=O)n2nc(C)cc2C)c(C)c1C,7.42
7,O=C(CCl)NCCc1cccs1,31.1
8,C=CC(=O)Nc1ccc2c(c1)CCC(C)(C)O2,6.26
9,COc1ccc(NC(=O)CCl)cc1S(=O)(=O)N(C)C,9.41
10,C=CC(=O)N1CC(n2nc(C)nc2C)C1,9.38
11,CC1(C)[C@@H](Nc2cnc(C#N)cn2)[C@@H]1c1ccccc1 (racemic),10.2
12,O=S(=O)(F)c1ccccc1C(F)(F)F,11.3
13,NC(=O)c1c(NC(=O)CCl)sc2c1CCC2,38.6
14,C=CC(=O)N1CCCC(c2nn(C)cc2C(=O)O)C1 (stereo not drawn),0.724
15,O=C(CCl)Nc1ccc(OCc2ccccc2)cc1,28.9
16,COC(F)(F)C(F)(F)c1ccc(B2OC(C)(C)C(C)(C)O2)cc1,6.09
17,CCCC(C#N)NS(=O)(=O)c1ccc(S(=O)(=O)F)cc1 (stereo not drawn),33.3
18,O=c1cn[nH]c(S)n1,74.8
19,C=CC(=O)Nc1ccc(OCC)c(CO)c1,4.38
20,Cn1nncc1B1OC(C)(C)C(C)(C)O1,6.79
21,N#Cc1nncn1CC(=O)Nc1ccc(C(F)(F)F)cc1,26.2

row,Compound,Inhibition % [%]
1,CC1CCc2ccccc2N1C(=O)CCl (stereo not drawn),100
2,Cc1ccc(S(=O)(=O)N2CCCCC2C2OCCO2)cc1 (stereo not drawn),3.92
3,CCn1nc2c(cc1=O)CN(C1CC(C)OC1=O)CC2 (stereo not drawn),61.4
4,O=S(=O)(F)c1cccc(Br)c1,16.4
5,O=C(CCl)NCc1ccc(Cl)cc1,2.75
6,O=C(CCl)c1sccc1Cl,94.4
7,CCN(CC)CCn1c(S)nc2ccccc2c1=O,4.52
8,NCC1CCCCN1C(=O)C=Cc1ccccn1 (stereo not drawn),1.06
9,O=C(Nc1cccc(S(=O)(=O)F)c1)C1(CF)CCOCC1,95.3
10,Cc1nc(C(C)C)oc1Cn1ccnc1C#N,8.62
11,O=c1c2ccccc2ncn1CCS(=O)(=O)F,14.1
12,Cc1cc(C(=O)Cn2cnc(C#N)n2)c(C)s1,2.94
13,O=C(CCl)NN(c1ccccc1)c1ccccc1,10.3
14,CCn1ncc(C(=O)CCl)n1,87.8
15,C=CC(=O)N1CCCC1c1cccc2c1OCCO2 (stereo not drawn),4.1
16,COc1cc(NC(=O)OC(C)(C)C)ccc1B1OC(C)(C)C(C)(C)O1,14.5
17,CN(C)CCCn1c(S)nc2ccccc2c1=O,5.79
18,CN1CCCN(C(=O)c2ccc(S(=O)(=O)F)cc2)c2ccccc21,17.9
19,CN(c1ccn(C)n1)S(=O)(=O)c1ccccc1S(=O)(=O)F,97.9
20,C=CC(=O)N1C[C@]2(C)CC[C@@H](C2)C1(C)C,15
21,O=C(NCCS(=O)(=O)F)c1ccccc1,13.4

row,Compound,Inhibition % [%]
1,Cc1ccc(B2OC(C)(C)C(C)(C)O2)cc1[N+](=O)[O-],3.85
2,O=C(CCl)Nc1ccc2c(c1)OC(F)(F)O2,37.9
3,O=C(CCl)N(C1CCCCC1)C1CCCCC1,4.3
4,Sc1nncc(-c2cccs2)n1,94.3
5,CN(CC1CC1)C(=O)CCl,50.3
6,C=CC(=O)NCC1=CCOCC1,6.41
7,Cn1ncc(C(F)(F)F)c1B1OC(C)(C)C(C)(C)O1,8.08
8,CNC(=O)Oc1cccc(O)c1,37.6
9,CCc1nc(C#N)cc(NC2CSC2)n1,-3.02
10,C=CC(=O)N1CCC(OC)C(C)C1 (stereo not drawn),4.37
11,CC(=O)N1CCN(C(=O)C=Cc2c(C)nn(C)c2Cl)CC1,8.55
12,O=S(=O)(Oc1ccccc1C(F)(F)F)c1c[nH]cn1,10.4
13,O=C(CCl)Nc1ccc(Oc2ccccc2Cl)cc1,93.7
14,CN1CCN(CCCCl)CC1.Cl.Cl,9.44
15,C=CC(=O)N1CCc2ccc(C(=O)O)cc2CC1,4.84
16,O=C(C1CCOCC1)N1CCOC(CS(=O)(=O)F)C1 (stereo not drawn),13.3
17,O=S(=O)(F)CCc1ccccc1,4.21
18,C=CC(=O)N1C[C@H](F)C[C@H]1C(N)=O,11.6
19,N#CC(=Cc1ccc(Cl)cc1)C(=O)Nc1ccncc1,2.9
20,C=CC(=O)Nc1cc2ccccc2nn1,95
21,Cc1ccc(NC(=O)CCl)cc1Br,75

row,Compound,Inhibition % [%]
1,Cc1ccccc1CC(=O)NNC(=O)CCl,24
2,C=CS(=O)(=O)c1ccc(C#N)cn1,1.18
3,CC1(C)OB(c2ccnn2-c2ccccc2)OC1(C)C,14.9
4,CCNS(=O)(=O)c1ccc(B2OC(C)(C)C(C)(C)O2)c(C)c1,5.32
5,Sc1nnnc2ccccc12,3.52
6,C=CC(=O)N(Cc1cccc(-c2cccnc2)c1)C1CC1,12.4
7,Cc1cc(SC#N)cc(C)c1NC(=O)CCl,4.28
8,NC(=O)c1ccsc1NC(=O)CCCl,9.06
9,Cc1cc(B2OC(C)(C)C(C)(C)O2)sn1,0.986
10,Cc1noc(C)c1CCn1ccnc1C#N,0.0226
11,CC1(C)OB(c2ccncc2)OC1(C)C,4.41
12,O=C(C1CCOCC1)N1CCCC(CS(=O)(=O)F)C1 (stereo not drawn),55.9
13,O=C(CCl)Nc1ccc(S(=O)(=O)N2CCOCC2)cc1,87.4
14,N#Cc1cccc(OCC(F)(F)F)n1,-0.809
15,C=CC(=O)N[C@H](C(=O)O)c1ccccc1,3.77
16,CN1CCC(CNc2ccc(C#N)nc2)CC1,1.29
17,CC1(C)OB(c2cccc(S(N)(=O)=O)c2)OC1(C)C,2.2
18,CCn1c(C)cc(C(=O)Cn2cnc(C#N)n2)c1C,0.239
